Among the data in PubChem BioAssay (Tox21) are Potency and activation values, retold here.

Test [1] in a line: qHTS assay to identify small molecule antagonists of the glucocorticoid receptor (GR) signaling pathway - cell viability counter screen (AID 720693). Note: nearly all actives have a fitted effect of over 55% in size. Note: potency is the fitted concentration of half-maximal effect.
Test [2] can be described thus: qHTS assay for identifying genotoxic compounds that show differential cytotoxicity against isogenic chicken DT40 cell lines with known DNA damage response pathways - wild type cell line (AID 743012). Note: nearly all actives have a fitted effect of over 60% in size. Note: potency is the fitted concentration of half-maximal effect. An outline of the steps:
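Cytotoxicity in repair-proficient parental chicken DT40 cells serves as the comparator for Rad54/Ku70- and Rev3-deficient lines. Cells were exposed to compounds for 40 h at 37 C/5% CO2, and ATP-based luminescence (CellTiter-Glo) measured viability.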

Test [3] in a line: qHTS assay for identifying genotoxic compounds that show differential cytotoxicity against isogenic chicken DT40 cell lines with known DNA damage response pathways - Rev3 mutant cell line (AID 743014). Note: nearly all actives have a fitted effect of over 55% in size. Note: potency is the fitted concentration of half-maximal effect.
The nature of test [4]: qHTS assay for identifying genotoxic compounds that show differential cytotoxicity against isogenic chicken DT40 cell lines with known DNA damage response pathways - Rad54/Ku70 mutant cell line (AID 743015). Note: nearly all actives have a fitted effect of over 60% in size. Note: potency is the fitted concentration of half-maximal effect.
The nature of test [5]: qHTS assay to identify small molecule antagonists of the androgen receptor (AR) signaling pathway - cell viability counter screen (AID 743033; note: nearly all actives have a fitted effect of over 45% in size; note: potency is the fitted concentration of half-maximal effect).
For test [6], the target named is Androgen receptor (Homo sapiens) (UniProt P10275). The experiment in a line: qHTS assay to identify small molecule agonists of the androgen receptor (AR) signaling pathway using the MDA cell line (AID 743040; note: nearly all actives have a fitted effect of over 20% in size). An outline of the steps:
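Luciferase read-out, ONE-Glo, 30 min RT. Cells: MDA-kb2 AR-luc, MMTV promoter with AR and GR response elements. Compound exposure 16 h, 37C, 0% CO2, after 5 h pre-incubation. qHTS agonist mode.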

Test [7] is described as follows: qHTS assay to identify small molecule antagonists of the androgen receptor (AR) signaling pathway using the MDA cell line - cell viability counter screen (AID 743041; note: nearly all actives have a fitted effect of over 45% in size; note: potency is the fitted concentration of half-maximal effect). An outline of the steps:
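Cytotoxicity counter screen: MDA-kb2 AR-luc cells, compound + R1881, 16 h, 37C, 0% CO2; CellTiter-Fluor added at 15.5 h, fluorescence read after 30 min.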

Test [8] deals with Androgen receptor (Homo sapiens) (UniProt P10275). The experiment in a line: qHTS assay to identify small molecule antagonists of the androgen receptor (AR) signaling pathway using the MDA cell line (AID 743042; note: nearly all actives have a fitted effect of over 55% in size; note: potency is the fitted concentration of half-maximal effect). An outline of the steps: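 MDA-kb2 breast carcinoma cells carrying MMTV-luciferase (AR/GR responsive) were co-treated with compounds and the agonist R1881 for 16 h at 37C. Inhibition read as ONE-Glo luminescence; CellTiter-Fluor fluorescence measured in parallel for cytotoxicity.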

Test [9] is described as follows: qHTS assay to identify small molecule antagonists of the thyroid receptor (TR) signaling pathway - cell viability counter screen (AID 743064). Note: nearly all actives have a fitted effect of over 50% in size. Note: potency is the fitted concentration of half-maximal effect. The procedure, abridged:
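In rat pituitary GH3.TRE-Luc reporter cells co-exposed to compound and 1 nM T3 for 23.5 h, cytotoxicity was assessed with CellTiter-Fluor in the same wells, read by fluorescence.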

The nature of test [10]: qHTS assay to identify small molecule antagonists of the thyroid receptor (TR) signaling pathway (AID 743065). Note: nearly all actives have a fitted effect of over 55% in size. Note: potency is the fitted concentration of half-maximal effect. The procedure, abridged: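 GH3.TRE-Luc rat pituitary cells (two TREs driving luciferase) were dosed with compound, then stimulated with 1 nM T3 (final) for 23.5 h at 37 C. ONE-Glo luminescence was the read-out, with CellTiter-Fluor fluorescence as the cytotoxicity counter-screen.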

The target in test [11] is Estrogen receptor (Homo sapiens) (UniProt P03372). The experiment in a line: qHTS assay to identify small molecule agonists of the estrogen receptor alpha (ER-alpha) signaling pathway (AID 743075; calls by dose curve;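 note: HEK293 GripTite cells with ER-alpha and UAS-driven beta-lactamase reporter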; note: potency is the fitted concentration of half-maximal effect). The following applies: HEK293 ER-alpha-UAS-bla, beta-lactamase FRET ratio, 18 h; activation: at 70.1 µM (top of the series).
Test [12] can be described thus: qHTS assay to identify small molecule antagonists of the estrogen receptor alpha (ER-alpha) signaling pathway using the BG1 cell line - cell viability counter screen (AID 743081).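 Note: compound given together with 17beta-estradiol as the ER stimulus; nearly all actives have a fitted effect of over 45% in size.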 Note: potency is the fitted concentration of half-maximal effect.
A further test concerns the target Aromatase (Homo sapiens) (UniProt P11511). The experiment in a line: qHTS assay to identify aromatase inhibitors (AID 743083). Note: nearly all actives have a fitted effect of over 55% in size. Note: potency is the fitted concentration of half-maximal effect.
Test [13] relates to thyroid hormone receptor (rat, GH3 cells). The test can be described thus: qHTS assay to identify small molecule agonists of the thyroid receptor (TR) signaling pathway (AID 743066; calls by dose curve).
The target of test [14] is Estrogen receptor (Homo sapiens) (UniProt P03372). The experiment in a line: qHTS assay to identify small molecule antagonists of the estrogen receptor alpha (ER-alpha) signaling pathway (AID 743069; active = well fitted curve in the direction sought with a large enough effect in the signal ratio in the repeat runs, not every such curve was filed as active; inconclusive = weak or mixed curves, or effect the other way; inactive = no such curve, though single readings can be large or run the other way; the % refers to the signal ratio; note: potency is the fitted concentration of half-maximal effect). An outline of the steps: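 Beta-lactamase FRET fluorescence is read after 2 hr at room temperature with LiveBLAzer B/G substrate. Before that, ER-alpha-bla HEK293 cells sit 4 hr after plating, then receive compound plus 17beta-estradiol and incubate 18 hr at 37C.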

The nature of test [15]: qHTS assay to identify small molecule antagonists of the estrogen receptor alpha (ER-alpha) signaling pathway - cell viability counter screen (AID 743074; calls by dose curve;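 note: HEK293 cells carrying ER-alpha-UAS-bla reporter stimulated with 17beta-estradiol; nearly all actives have a fitted effect of over 45% in size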; note: potency is the fitted concentration of half-maximal effect).
Test [16] deals with Estrogen receptor (Homo sapiens) (UniProt P03372). The experiment in a line: qHTS assay to identify small molecule agonists of the estrogen receptor alpha (ER-alpha) signaling pathway using the BG1 cell line (AID 743079). Note: nearly all actives have a fitted effect of over 20% in size. To be noted: BG1Luc4E2 cells, ERE-luciferase agonist, 22 h; at 70.3 µM (top of the series).
A short description of test [17]: qHTS assay to identify small molecule antagonists of the estrogen receptor alpha (ER-alpha) signaling pathway using the BG1 cell line (AID 743080; calls by dose curve; note: nearly all actives have a fitted effect of over 25% in size; note: potency is the fitted concentration of half-maximal effect). An outline of the steps:
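Antagonist mode: compounds in DMSO were pinned onto BG1-Luc-4E2 cells alongside 17beta-estradiol agonist, incubated 21.5 h, and ERE-driven luciferase measured with ONE-Glo. Cytotoxicity was multiplexed using CellTiter-Fluor fluorescence.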

Test [18] deals with Androgen receptor (Homo sapiens) (UniProt P10275). The test can be described thus: qHTS assay to identify small molecule antagonists of the androgen receptor (AR) signaling pathway (AID 743035; active = well fitted inhibition curve with a large enough effect in the signal ratio in the repeat runs, not every such curve was filed as active; inconclusive = weak or mixed curves, or effect the other way; inactive = no such curve, though single readings can be large or run the other way; the % refers to the signal ratio; note: potency is the fitted concentration of half-maximal effect). An outline of the steps:
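Steps: seed AR-UAS-bla GripTite HEK293 cells, incubate 4 h at 37C; pin in test compound, then add agonist R1881; incubate 16 h at 37C; add LiveBLAzer B/G FRET substrate, 2 h at room temperature; read fluorescence.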

For test [19] the target is unchanged. The test can be described thus: qHTS assay to identify small molecule agonists of the androgen receptor (AR) signaling pathway (AID 743036; active = well fitted activation curve with a large enough effect in the signal ratio in the repeat runs, with a control signal flat, not every such curve was filed as active; inconclusive = weak or mixed curves, or effect the other way; inactive = no such curve, though single readings can be large or run the other way; the % refers to the signal ratio). An outline of the steps:
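Cell-based FRET reporter assay: HEK293 line with a UAS-beta-lactamase construct, compounds added in DMSO, 16 h exposure at 37C, then 2 h substrate step at room temperature and fluorescence intensity read.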

SMILES strings stand for the structures. Several values for one entry are separate records, joined by “and”; a condition that tells them apart may be missing. Equal entries are not always repeated. Where a structure was tested more than once in an assay, its records may differ in their call. Activity calls are given as the source filed them. Unless noted, calls come from the whole dose curve; as a rule, active = well fitted curve in the direction sought with a large enough effect in the repeat runs; inconclusive = weak or mixed curves; inactive = no such curve, though single readings can be large; an effect the other way counts as inactive or inconclusive.
% is set by controls: 0 for no effect and ±100 for the full control effect.

Androgen receptor (Homo sapiens), sequence (P10275 whole entry, looked up): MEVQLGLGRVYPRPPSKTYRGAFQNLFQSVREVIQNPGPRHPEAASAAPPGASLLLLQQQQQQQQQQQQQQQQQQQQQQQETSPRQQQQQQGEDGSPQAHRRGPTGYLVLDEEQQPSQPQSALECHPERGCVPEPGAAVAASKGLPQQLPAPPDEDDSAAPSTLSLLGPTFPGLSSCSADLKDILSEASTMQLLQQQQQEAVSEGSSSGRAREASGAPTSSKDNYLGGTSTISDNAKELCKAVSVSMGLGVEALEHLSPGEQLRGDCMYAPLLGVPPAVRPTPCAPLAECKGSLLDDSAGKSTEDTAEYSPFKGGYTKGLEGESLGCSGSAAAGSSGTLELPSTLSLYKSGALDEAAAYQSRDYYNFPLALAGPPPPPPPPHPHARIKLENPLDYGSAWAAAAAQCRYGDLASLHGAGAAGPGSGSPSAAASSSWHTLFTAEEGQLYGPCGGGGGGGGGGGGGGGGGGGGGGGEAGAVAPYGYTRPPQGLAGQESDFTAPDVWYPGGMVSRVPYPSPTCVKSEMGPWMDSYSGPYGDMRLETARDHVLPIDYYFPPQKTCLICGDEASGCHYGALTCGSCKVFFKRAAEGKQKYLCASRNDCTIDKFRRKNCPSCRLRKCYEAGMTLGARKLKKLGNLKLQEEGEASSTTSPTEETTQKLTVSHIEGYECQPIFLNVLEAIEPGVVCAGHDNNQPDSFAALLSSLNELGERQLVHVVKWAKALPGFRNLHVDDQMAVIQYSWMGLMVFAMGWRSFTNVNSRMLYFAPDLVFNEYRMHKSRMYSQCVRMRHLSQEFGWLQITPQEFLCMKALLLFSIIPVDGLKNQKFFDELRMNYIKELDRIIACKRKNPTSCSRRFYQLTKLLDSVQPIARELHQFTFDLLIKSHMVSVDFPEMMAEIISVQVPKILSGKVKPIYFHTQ
Estrogen receptor (Homo sapiens), sequence (P03372 whole entry, looked up): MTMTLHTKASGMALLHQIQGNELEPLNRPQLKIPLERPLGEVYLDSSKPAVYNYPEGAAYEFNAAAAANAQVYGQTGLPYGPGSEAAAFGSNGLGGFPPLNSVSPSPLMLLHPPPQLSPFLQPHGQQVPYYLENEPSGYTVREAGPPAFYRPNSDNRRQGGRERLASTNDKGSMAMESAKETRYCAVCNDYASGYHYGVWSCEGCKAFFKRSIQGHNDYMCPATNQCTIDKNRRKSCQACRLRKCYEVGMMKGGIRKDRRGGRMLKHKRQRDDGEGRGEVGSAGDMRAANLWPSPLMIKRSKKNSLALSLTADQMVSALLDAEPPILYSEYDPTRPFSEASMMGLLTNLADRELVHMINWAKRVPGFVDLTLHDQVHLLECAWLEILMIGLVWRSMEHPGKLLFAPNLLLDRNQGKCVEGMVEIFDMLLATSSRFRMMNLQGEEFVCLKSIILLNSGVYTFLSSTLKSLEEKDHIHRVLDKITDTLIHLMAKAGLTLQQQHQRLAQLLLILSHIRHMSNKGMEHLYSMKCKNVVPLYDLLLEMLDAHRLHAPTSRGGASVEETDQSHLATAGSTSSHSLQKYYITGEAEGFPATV
Aromatase (Homo sapiens), sequence (P11511 whole entry, looked up): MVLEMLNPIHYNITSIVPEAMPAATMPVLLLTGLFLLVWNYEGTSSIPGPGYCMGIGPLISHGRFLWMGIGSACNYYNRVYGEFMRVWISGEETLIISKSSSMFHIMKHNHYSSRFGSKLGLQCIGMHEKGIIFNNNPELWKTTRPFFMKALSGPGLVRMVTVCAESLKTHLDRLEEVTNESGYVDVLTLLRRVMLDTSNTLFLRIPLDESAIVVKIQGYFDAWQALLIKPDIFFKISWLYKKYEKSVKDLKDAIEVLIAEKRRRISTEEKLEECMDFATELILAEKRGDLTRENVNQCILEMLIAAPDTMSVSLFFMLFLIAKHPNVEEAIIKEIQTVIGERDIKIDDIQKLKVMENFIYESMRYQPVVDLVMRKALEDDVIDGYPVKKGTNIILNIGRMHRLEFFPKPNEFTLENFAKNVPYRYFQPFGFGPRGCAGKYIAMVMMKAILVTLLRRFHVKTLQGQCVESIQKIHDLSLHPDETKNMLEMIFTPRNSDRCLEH

For the compound `[O-][n+]1ccccc1SSc1cccc[n+]1[O-]`, the Potency entry in test [1], in [6], in test [11] and in test [12] was “inactive” in each case. Besides, the Potency in test [2] is 0.0596 µM (active); in test [3] it was 0.0668 µM (active); in test [4], 0.0841 µM (active); in [5], 0.169 µM (active); in [7], 1.56 µM (active); in test [8], 1.19 µM (active). Further, the Potency was 0.266 µM (active) in test [9], 0.211 µM (active) in test [10] and 0.15 µM (active) with Aromatase (Homo sapiens).

Turning to `CC(=O)S[C@@H]1CC2=CC(=O)CC[C@]2(C)[C@H]2CC[C@@]3(C)[C@@H](CC[C@@]34CCC(=O)O4)[C@H]12`, the Potency in test [1] was 49 µM (active); in test [2], 7.5 µM (active) and 6.11 µM (active); in [3] it was 9.44 µM (active) and 6.11 µM (active); in [4], 8.41 µM (active) and 6.11 µM (active); in test [9] it was 27.3 µM (active); in [10], 26.6 µM (active) and 27.3 µM (active). The Potency is 12.3 µM [inconclusive] (active) in test [14]; “inactive and 48.6 µM (active)” in test [17]; 26.6 µM (active) and 27.3 µM (active) in the test with Aromatase (Homo sapiens). For the same compound, the Potency entry in test [5], in test [7], in test [13], in [15], in test [11] and in test [12] was “inactive” each time. Also, the activation in test [16] was 7.41% (inactive) and -17.9% (inactive).

Take `O=c1cc(-c2ccc(O)cc2)oc2cc(O)cc(O)c12`: the Potency in [1] was 49 µM (active); in test [2], 27.3 µM (active); in [3] it was 69.5 µM (active) and 27.3 µM (active); in [4] it was 31 µM (active) and 13.7 µM (active); in test [9], 55.2 µM (active); in test [10], 61.9 µM (active) and 30.6 µM (active). The Potency result in [5], in test [7] and in test [13] was “inactive” each time.

Consider `OCCN(CCO)c1nc(N2CCCCC2)c2nc(N(CCO)CCO)nc(N3CCCCC3)c2n1`, for which the Potency entry in test [1], in [5], in test [6], in [8], in test [13] and in test [15] was “inactive” throughout. Moreover, in the test with Aromatase (Homo sapiens), the Potency result was “inactive”. Also, the Potency in test [2] was 11.9 µM (active); in test [3], 9.44 µM (active); in test [4], 10.6 µM (active); in test [10], 23.7 µM (active).

For `CCC1=C[C@@H]2CN(C1)Cc1c([nH]c3ccccc13)[C@@](C(=O)OC)(c1cc3c(cc1OC)N(C)[C@H]1[C@@](O)(C(=O)OC)[C@H](OC(C)=O)[C@]4(CC)C=CCN5CC[C@]31[C@@H]54)C2`, the Potency entry (in [1]; in test [5]; in [7]; in test [15]; with Aromatase (Homo sapiens)) was “inactive” throughout. Besides, the Potency in test [2] was 0.075 µM (active); in [3], 0.0841 µM (active); in test [4], 0.119 µM (active); in test [9], 4.73 µM (active); in [10], 1.88 µM (active).

As to `CCC(C)Nc1ccc(NC(C)CC)cc1` (configuration not stated), the Potency in test [1] is 44.5 µM (active); in test [2], 12.4 µM (active); in test [3], 5.55 µM (active); in [4] it was 6.99 µM (active); in [5] it was 12.5 µM (active); in [18], 8.88 µM (active). The Potency in [7] was 19.7 µM (active); in [8], 8.8 µM (active); in test [9], 14 µM (active); in test [10] it was 14 µM (active); in test [14], 22.3 µM [inconclusive] (active); in test [15], 25 µM (active). Further, the values for the Potency (in test [12]; with Aromatase (Homo sapiens)) were 24.8 µM (active) and 3.93 µM (active), respectively. Besides, the Potency result in test [6] and in test [13] was “inactive” each time.

With `CC(C)(C)c1ccc(C(=O)O)cc1`, the Potency entry in test [1], in test [2], in test [3], in [4], in test [5] and in test [7] was “inactive” in each case. In addition, the Potency entry (in [9]; in test [10]; in test [13]; in test [15]; in test [12]; in the test with Aromatase (Homo sapiens)) was “inactive” each time.

`C=CC(=O)OCC(CO)(COCC(COC(=O)C=C)(COC(=O)C=C)COC(=O)C=C)COC(=O)C=C`: the Potency in [1] was 4.31 µM (active); in [2], 0.34 µM (active); in test [3], 0.428 µM (active); in test [4], 0.303 µM (active); in test [5], 3.84 µM (active); in test [18], 1.93 µM (active). In addition, the Potency in [7] is 1.2 µM (active); in test [8], 1.07 µM (active); in test [9] it was 1.52 µM (active); in [15], 21.6 µM (active); in [11], 10.8 µM [inconclusive] (active); in test [12] it was 13.5 µM (active). For the same compound, the Potency with Aromatase (Homo sapiens) was 2.4 µM (active). Also, the Potency entry in test [6] is “inactive”.

In the case of `Cc1cc(O)c(C(C)(C)C)cc1C(C)(C)C`, the Potency is 43.6 µM (active) in test [1]; 10.9 µM (active) in test [2]; 6.86 µM (active) in [3]; 13.7 µM (active) in [4]; 21.9 µM (active) in [5]; 43.3 µM (active) in [7]. The Potency is 54.5 µM (active) in test [8]; 24.3 µM (active) in test [9]; 21.7 µM (active) in test [10]; 17.4 µM (active) in test [15]; 54.5 µM (active) with Aromatase (Homo sapiens). Besides, the Potency entry in test [6], in [13] and in test [12] was “inactive” throughout.

For `CCCCCCCCCCC=O`, the Potency result in test [1], in test [2], in [3], in test [4], in test [5] and in test [18] was “inactive” each time. Further, the Potency result in test [6], in test [7], in test [8], in test [9], in test [10] and in [13] was “inactive” throughout. In addition, the Potency entry (in test [15]; in [12]; with Aromatase (Homo sapiens)) was “inactive” each time.

With `COc1cc(/C=C/C(=O)O[C@H]2CC[C@]34C[C@]35CC[C@]3(C)[C@@H]([C@H](C)CCC=C(C)C)CC[C@@]3(C)[C@@H]5CC[C@H]4C2(C)C)ccc1O`, the Potency result in test [1], in test [2], in [3], in test [4], in [5] and in [7] was “inactive” each time. For the same compound, the Potency entry (in test [9]; in test [10]; in [13]; in test [12]; in the test with Aromatase (Homo sapiens)) was “inactive” in each case.

As for `CN1CCN(CCC(=O)N2c3ccccc3Sc3ccc(C(F)(F)F)cc32)CC1`, the Potency result in [1], in test [5], in test [18], in [19], in [6] and in test [7] was “inactive” each time. The Potency result (in test [8]; in [14]; in test [11]; with Aromatase (Homo sapiens)) was “inactive” throughout. Further, the Potency in test [2] is 16.8 µM (active); in [3], 13.3 µM (active); in test [4] it was 21.1 µM (active); in [9], 11.9 µM (active); in test [10], 26.6 µM (active). Moreover, the activation in test [16] is -0.0617% (inactive).
